{
  "source": "PubChem BioAssay AID624138",
  "about": "(Broad Institute, 2012)",
  "note": "Among all 17,000 compounds or so, about 35 (0.2%) were called active.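 How the source made its calls: active means compounds whose four printed spots each show fluorescence over background unusually high for their array block, chance value under 7%; inactive means the rest.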 The list comes from a sample in which actives are over-represented; it also holds similar structures and randomly drawn compounds.",
  "data": [
    {"biological_target": "Signal transducer and activator of transcription 3 (Homo sapiens) (UniProt P40763)", "sequence (P40763 whole entry, looked up)": "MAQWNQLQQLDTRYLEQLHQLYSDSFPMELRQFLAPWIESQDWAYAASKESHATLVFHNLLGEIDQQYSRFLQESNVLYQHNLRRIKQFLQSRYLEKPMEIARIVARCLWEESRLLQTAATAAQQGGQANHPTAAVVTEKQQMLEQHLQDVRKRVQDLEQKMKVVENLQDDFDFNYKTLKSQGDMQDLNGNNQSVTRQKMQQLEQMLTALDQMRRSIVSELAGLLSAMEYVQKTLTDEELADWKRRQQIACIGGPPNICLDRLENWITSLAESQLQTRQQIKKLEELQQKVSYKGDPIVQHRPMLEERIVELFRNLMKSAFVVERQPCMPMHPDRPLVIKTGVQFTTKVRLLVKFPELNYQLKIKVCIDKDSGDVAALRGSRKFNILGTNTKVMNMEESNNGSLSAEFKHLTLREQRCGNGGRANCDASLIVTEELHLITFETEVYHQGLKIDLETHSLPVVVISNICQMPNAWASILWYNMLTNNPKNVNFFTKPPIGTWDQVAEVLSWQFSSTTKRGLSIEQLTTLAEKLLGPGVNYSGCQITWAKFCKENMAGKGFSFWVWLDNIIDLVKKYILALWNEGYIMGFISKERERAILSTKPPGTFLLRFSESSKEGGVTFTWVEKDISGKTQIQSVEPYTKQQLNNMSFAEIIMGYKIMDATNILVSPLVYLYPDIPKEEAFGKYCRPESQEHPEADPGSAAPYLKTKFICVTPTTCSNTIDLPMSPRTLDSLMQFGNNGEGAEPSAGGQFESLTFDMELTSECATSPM", "assay": "small molecules binding His-tagged STAT3 – biochemical, small molecule microarray, single point, set 2, primary screen (AID 624138)", "conditions": "anti-His fluorescence", "values": [
      {"smiles": "C[C@H]1CN([C@@H](C)CO)C(=O)c2cc(N(C)C)ccc2O[C@@H]1CN(C)Cc1ccccc1", "outcome": "inactive"},
      {"smiles": "O=C(CS(=O)(=O)c1ccccc1)Nc1ccc2c(c1)OCCO2", "outcome": "inactive"},
      {"smiles": "C[C@@H]1CN([C@H](C)CO)C(=O)c2cc(NC(=O)Nc3ccccc3)ccc2O[C@@H](C)CCCCO[C@@H]1CN(C)S(=O)(=O)c1ccc(F)cc1", "outcome": "inactive"},
      {"smiles": "C[C@@H]1CCCCO[C@@H](CN(C)C(=O)NC2CCCCC2)[C@H](C)CN([C@H](C)CO)C(=O)c2cc(NS(=O)(=O)c3ccc(Cl)cc3)ccc2O1", "outcome": "inactive"},
      {"smiles": "Cc1ccc(NC(=O)C(C)N(c2ccc(Cl)cc2)S(C)(=O)=O)c(C)c1", "note": "(configuration not stated)", "outcome": "inactive"},
      {"smiles": "C[C@H](CO)N1C[C@H](C)[C@@H](CN(C)S(=O)(=O)c2cccs2)Oc2ccc(NC(=O)Nc3cccc4ccccc34)cc2CC1=O", "outcome": "inactive"},
      {"smiles": "CCOC(=O)c1sc(NC(=S)Nc2ccc3c(c2)OCCO3)c(C(=O)OCC)c1C", "outcome": "inactive"},
      {"smiles": "C=C1CCCC(C)(C(=O)OC)C1CC/C(C)=C/CCC1=CC(=O)OC1", "note": "(configuration not stated)", "outcome": "inactive"},
      {"smiles": "O=C(NCc1ccccc1)C1=C[C@H](C2CC2)C[C@H](OCc2ccc(CO)cc2)O1", "outcome": "inactive"},
      {"smiles": "CC(=O)c1c(C)n(CC(=O)O)c2ccccc12", "outcome": "inactive"},
      {"smiles": "Cc1cc(OCC(=O)Nc2ccccc2C(N)=O)cc(C)c1Br", "outcome": "inactive"},
      {"smiles": "O=C(Nc1cccc(OCC(=O)N2CCOCC2)c1)C1CCCCC1", "outcome": "inactive"},
      {"smiles": "COc1ccc(-c2oc3cc(OC)ccc3c2C(=O)c2ccc(C#N)cc2)cc1", "outcome": "inactive"},
      {"smiles": "C[C@@H]1CN([C@H](C)CO)C(=O)c2cc(NC(=O)Nc3ccc4c(c3)OCO4)ccc2O[C@@H]1CN(C)Cc1ccc(C(F)(F)F)cc1", "outcome": "inactive"},
      {"smiles": "C[C@@H]1CCCCO[C@H](CN(C)C(=O)C2CCCCC2)[C@@H](C)CN([C@@H](C)CO)C(=O)c2cc(NC(=O)Nc3ccccc3)ccc2O1", "outcome": "inactive"},
      {"smiles": "O=C(C1=C[C@H](C2CC2)C[C@H](OCc2ccc(CO)cc2)O1)N1CCN(Cc2ccccc2)CC1", "outcome": "inactive"},
      {"smiles": "CNC[C@@H]1Oc2ccc(NC(=O)CCC(F)(F)F)cc2C(=O)N([C@@H](C)CO)C[C@@H]1C", "outcome": "inactive"},
      {"smiles": "COc1ccc(CN(C)C[C@H]2Oc3c(NC(=O)c4ccncc4)cccc3C(=O)N([C@H](C)CO)C[C@@H]2C)cc1", "outcome": "inactive"},
      {"smiles": "O=C(NCc1ccccc1)C1=C[C@@H](C2CCCCC2)C[C@@H](OCc2ccc(CO)cc2)O1", "outcome": "active"},
      {"smiles": "Cc1noc(C)c1NC(=O)Nc1ccc2c(c1)C(=O)N([C@@H](C)CO)C[C@@H](C)[C@H](CN(C)C)O2", "outcome": "inactive"},
      {"smiles": "C[C@@H]1CN([C@H](C)CO)C(=O)c2cccc(NC(=O)c3ccncc3)c2O[C@@H]1CN(C)S(=O)(=O)c1cn(C)cn1", "outcome": "inactive"},
      {"smiles": "C[C@@H]1CCCCO[C@@H](CN(C)Cc2ccc(Cl)c(Cl)c2)[C@@H](C)CN([C@@H](C)CO)C(=O)c2cc(NS(C)(=O)=O)ccc2O1", "outcome": "inactive"},
      {"smiles": "C[C@@H]1CN([C@H](C)CO)C(=O)c2cccc(NC(=O)Nc3cccc4ccccc34)c2O[C@@H]1CN(C)C(=O)Nc1cccc2ccccc12", "outcome": "inactive"},
      {"smiles": "C[C@H]1CN([C@@H](C)CO)C(=O)CCCn2nncc2CO[C@H]1CN(C)Cc1ccccc1", "outcome": "inactive"},
      {"smiles": "COc1ccc(S(=O)(=O)N(C)C[C@@H]2Oc3c(NS(=O)(=O)c4ccccc4)cccc3C(=O)N([C@@H](C)CO)C[C@@H]2C)cc1", "outcome": "inactive"},
      {"smiles": "C[C@@H]1CCCCO[C@@H](CN(C)C(=O)Cc2ccccc2)[C@H](C)CN([C@@H](C)CO)C(=O)c2cc(NC(=O)Nc3ccc(F)cc3)ccc2O1", "outcome": "inactive"},
      {"smiles": "COc1ccc(NC(=O)Nc2ccc3c(c2)C(=O)N([C@@H](C)CO)C[C@@H](C)[C@H](CN(C)S(=O)(=O)c2cccs2)O3)cc1", "outcome": "inactive"},
      {"smiles": "Cc1noc(C)c1NC(=O)Nc1ccc2c(c1)C(=O)N([C@@H](C)CO)C[C@H](C)[C@H](CN(C)Cc1ccc(C(=O)O)cc1)OCCCC[C@@H](C)O2", "outcome": "inactive"},
      {"smiles": "C[C@H](CO)N1C[C@H](C)[C@H](CN(C)Cc2ccncc2)Oc2ccc(N(C)C)cc2C1=O", "outcome": "inactive"},
      {"smiles": "C[C@H]1CN([C@@H](C)CO)C(=O)c2cc(NC(=O)Cn3cnnn3)ccc2O[C@@H]1CN(C)CC1CCCCC1", "outcome": "inactive"},
      {"smiles": "C[C@H]1CN([C@@H](C)CO)C(=O)Cc2cc(NC(=O)Nc3ccccc3)ccc2O[C@H]1CN(C)Cc1ccncc1", "outcome": "inactive"},
      {"smiles": "Cc1cc(O)c2c(c1)C(=O)OC2c1c(O)cccc1O", "note": "(configuration not stated)", "outcome": "inactive"},
      {"smiles": "CO[C@H]1O[C@H](CO)[C@@H](OC(=O)Nc2ccccc2-c2ccccc2)[C@H](OC(=O)Nc2ccccc2)[C@H]1OC(=O)Nc1ccccc1", "outcome": "inactive"},
      {"smiles": "CC(=O)n1cc([C@@H]2C=C(C(=O)N3CCN(Cc4ccc5c(c4)OCO5)CC3)O[C@H](OCc3ccc(CO)cc3)C2)c2ccccc21", "outcome": "inactive"},
      {"smiles": "Cc1noc(C)c1S(=O)(=O)Nc1ccc2c(c1)C(=O)N([C@@H](C)CO)C[C@@H](C)[C@H](CN(C)C(=O)NC(C)C)OCCCC[C@@H](C)O2", "outcome": "inactive"},
      {"smiles": "Cc1noc(C)c1NC(=O)Nc1ccc2c(c1)C(=O)N([C@@H](C)CO)C[C@H](C)[C@H](CN(C)S(=O)(=O)c1cn(C)cn1)OCCCC[C@@H](C)O2", "outcome": "inactive"},
      {"smiles": "C[C@@H]1CN([C@H](C)CO)C(=O)c2cccc(NS(=O)(=O)c3cccs3)c2O[C@@H]1CN(C)C(=O)Nc1cccc2ccccc12", "outcome": "inactive"},
      {"smiles": "CC(C)NC(=O)Nc1ccc2c(c1)C(=O)N([C@@H](C)CO)C[C@@H](C)[C@H](CN(C)S(=O)(=O)c1ccccc1)OCCCC[C@@H](C)O2", "outcome": "inactive"},
      {"smiles": "CC(=O)Nc1ccc(NC(=O)CC2C(=O)Nc3ccccc3N2C(C)=O)cc1", "note": "(configuration not stated)", "outcome": "inactive"},
      {"smiles": "COc1ccc2c(c1)C(=O)CC(c1ccccc1)O2", "note": "(configuration not stated)", "outcome": "inactive"},
      {"smiles": "Cc1ccc2[nH]c(C)c(CCNC(=O)Nc3ccc(Cl)cc3)c2c1", "outcome": "inactive"},
      {"smiles": "C[C@@H]1CN([C@H](C)CO)C(=O)c2cccc(NC(=O)C3CCOCC3)c2O[C@H]1CN(C)S(=O)(=O)c1ccc(Cl)cc1", "outcome": "inactive"},
      {"smiles": "COc1ccc(S(=O)(=O)Nc2ccc3c(c2)CC(=O)N([C@H](C)CO)C[C@H](C)[C@H](CN(C)CC2CC2)O3)cc1", "outcome": "inactive"},
      {"smiles": "Cc1noc(C)c1S(=O)(=O)N(C)C[C@H]1Oc2c(NC(=O)c3cnccn3)cccc2C(=O)N([C@H](C)CO)C[C@H]1C", "outcome": "inactive"},
      {"smiles": "C/C(=C/CC[C@@H](CO)[C@H]1CC[C@@]2(C)[C@@H]3CC[C@H]4C(C)(C)[C@@H](O[C@@H]5O[C@H](CO)[C@@H](O)[C@H](O)[C@H]5O)C[C@H](O)[C@@]45C[C@@]35CC[C@]12C)CO", "outcome": "inactive"},
      {"smiles": "O=C(C1=C[C@@H](c2ccccc2)C[C@@H](OCCCCO)O1)N1CCN(Cc2ccccc2)CC1", "outcome": "inactive"},
      {"smiles": "C=C1C[C@@H]2COC(=O)[C@]2(Cc2ccc3ccccc3c2)C1", "outcome": "inactive"},
      {"smiles": "O=C(OC1OC(CO)C(O)C(O)C1O)c1c(O)cc(O)cc1/C=C/c1ccccc1", "note": "(configuration not stated)", "outcome": "inactive"},
      {"smiles": "COc1ccc(CN(C)C[C@@H]2Oc3ccc(NC(=O)Nc4ccc(OC)cc4)cc3CC(=O)N([C@H](C)CO)C[C@H]2C)cc1", "outcome": "inactive"},
      {"smiles": "C[C@@H]1CCCCO[C@H](CN(C)C(=O)CCCN(C)C)[C@H](C)CN([C@@H](C)CO)C(=O)c2cc(NS(=O)(=O)c3ccccc3)ccc2O1", "outcome": "inactive"},
      {"smiles": "C[C@@H]1CCCCO[C@@H](CN(C)C(=O)CCCN(C)C)[C@@H](C)CN([C@H](C)CO)C(=O)c2cc(NC(=O)CCCN(C)C)ccc2O1", "outcome": "inactive"},
      {"smiles": "CNC[C@H]1Oc2ccc(NC(=O)CCC(F)(F)F)cc2C(=O)N([C@@H](C)CO)C[C@H]1C", "outcome": "inactive"},
      {"smiles": "CCCCCc1ccc(/C=C/C(=O)Nc2ccccc2C(=O)O)cc1", "outcome": "inactive"},
      {"smiles": "CC(Sc1nc2ccccc2[nH]1)c1nc2ccccc2[nH]1", "note": "(configuration not stated)", "outcome": "inactive"},
      {"smiles": "C[C@H]1CCCCO[C@H](CN(C)C)[C@@H](C)CN([C@@H](C)CO)C(=O)c2cc(NC(=O)CCCN(C)C)ccc2O1", "outcome": "inactive"},
      {"smiles": "COC(=O)CSc1nnc(-c2ccc(Cl)cc2)n1-c1ccc(Br)cc1", "outcome": "inactive"},
      {"smiles": "C[C@@H]1CN([C@H](C)CO)C(=O)Cc2cc(NC(=O)C3CC3)ccc2O[C@H]1CN(C)Cc1ccc(Cl)c(Cl)c1", "outcome": "inactive"},
      {"smiles": "COc1ccc(NC(=O)CN(C)S(=O)(=O)c2ccccc2)cc1OC", "outcome": "inactive"},
      {"smiles": "C#CCN1C(Cc2ccccc2)C(=O)O[C@H](C2CCCCC2)[C@@H]1/C=C/C1CC1", "note": "(some centres not stated)", "outcome": "inactive"},
      {"smiles": "C[C@@H]1CN([C@H](C)CO)C(=O)Cc2cc(N(C)C)ccc2O[C@@H]1CN(C)Cc1ccccc1", "outcome": "inactive"},
      {"smiles": "C[C@H]1CN([C@@H](C)CO)C(=O)c2cccc(NC(=O)C3CCOCC3)c2O[C@@H]1CN(C)C", "outcome": "inactive"},
      {"smiles": "CC1(C)CC(=O)c2ccc(O)cc2O1", "outcome": "inactive"},
      {"smiles": "C[C@@H]1CN([C@@H](C)CO)C(=O)CCCn2cc(nn2)CO[C@H]1CN(C)C(=O)Nc1ccc(N2CCCCC2)cc1", "outcome": "inactive"},
      {"smiles": "Cc1noc(C)c1S(=O)(=O)N(C)C[C@H]1Oc2ccc(NC(=O)Cc3ccccc3)cc2CC(=O)N([C@@H](C)CO)C[C@H]1C", "outcome": "inactive"},
      {"smiles": "COc1ccccc1NC(=O)CNC(=O)c1ccc(C)cc1", "outcome": "inactive"},
      {"smiles": "CC(C)NC(=O)Nc1ccc2c(c1)C(=O)N([C@H](C)CO)C[C@H](C)[C@@H](CN(C)C)OCCCC[C@H](C)O2", "outcome": "inactive"},
      {"smiles": "CCn1c(SCC(=O)Nc2sc3c(c2C#N)CCCC3)nnc1-c1ccccc1O", "outcome": "inactive"}
    ]}
  ]
}
